Among the data in PubChem BioAssay AID455 (Sanford-Burnham Center for Chemical Genomics, 2006) are augmentation values, retold here.

Structures are written as SMILES. Screen size: about 10,000 compounds; about 20 (0.2%) were called active. This is one part of a sample in which actives are shown more often than they occur.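 How the source made its calls: active means a compound raising TNF-alpha-driven VCAM-1 surface staining, with its hit status upheld on visual or statistical review; inactive means the rest, including hits rejected on review.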

This assay in a line: enhancers of VCAM-1 display on endothelial cells, cell-based, plate reader, pooled HUVEC, TNFa stimulus (AID 455).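 On augmentation: 0% = TNFa plus DMSO wells and 100% = a visually confirmed top hit.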 Particulars: HUVEC TNFa-induced VCAM-1 immunofluorescence; hits give high values, 100% set by best visually verified hit,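 tested at 5 µM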.
On to `COc1cccc(NC(=O)N(CCCN2CCOCC2)C(C)c2cc3cccc(OC)c3o2)c1` (centres undefined), for which the augmentation entry was “inactive”.

Take `O=C1CCCN1Cc1ncnn1-c1ccccc1`: the augmentation result was “inactive”.

Regarding `CN(C)c1ccc(C2C3=C(CCCC3=O)OC3=C2C(=O)CCC3)cc1`, the augmentation result is “inactive”.

Take `CCCCC(NS(=O)(=O)c1ccc(OC)cc1)C(=O)O` (centres undefined): the augmentation was 66.3% (active).

As to `CC1(C)Cc2ccccc2C(N)=C1C#N`, the augmentation result is “inactive”.

On to `COc1ccc(Cn2c(CCCO)nc3ccccc32)cc1OC`, for which the augmentation entry was “inactive”.

As for `COc1ccccc1-c1nc(SCc2ccccn2)n[nH]1`, the augmentation result is “inactive”.

Turning to `CCN1C(=O)c2cccc3c(NC(=O)c4ccc5c(c4)OCCO5)ccc1c23`, the augmentation entry is “inactive”.

Take `c1cncc(-c2nc3c4ccccc4nc(N4CCC(N5CCCCC5)CC4)n3n2)c1`: the augmentation result is “inactive”.

Take `COc1ccc(-c2nnc(SCC(=O)NC(=O)NCc3ccco3)o2)cc1`: the augmentation result was “inactive”.

Turning to `CCOc1ccc(NC(=O)CSc2nccn2C)cc1`, the augmentation result was “inactive”.

With `CCOC(=O)c1c(NC(=O)Cn2c(=O)oc3ccccc32)oc(C)c1C(C)=O`, the augmentation result was “inactive”.

Consider `COc1cccc(-n2c(C)nc3c(cnn3-c3ccc(Cl)cc3)c2=O)c1`, for which the augmentation entry is “inactive”.

Turning to `COc1ccc(OC)c(NC(=O)C2C3CC4OC(=O)C2C4C3)c1` (centres undefined), the augmentation entry was “inactive”.

As to `CCCC(=O)Nc1cc(C)c2c(=O)oc3ccccc3c2n1`, the augmentation entry is “inactive”.

For `COc1ccc(C(=O)N2CCCc3ccccc32)cc1`, the augmentation result was “inactive”.

In the case of `COc1ccc(S(=O)(=O)Nc2ccc(F)c(F)c2)cc1Cl`, the augmentation entry is “inactive”.

Turning to `COCCn1c(-c2ccc(OC)c(OC)c2)nc2ccccc21`, the augmentation was 100% (active).

With `COc1ccc(S(=O)(=O)Nc2ccc(F)c(Cl)c2)cc1OC`, the augmentation was 70.4% (active).

Consider `CCN(CC)c1ccc2c(C)c(-c3ccc(N)cc3)c(=O)oc2c1`, for which the augmentation entry is “inactive”.

As for `CCC(=O)N1CCc2cc(S(=O)(=O)CCC(=O)Nc3nc(C)cs3)ccc21`, the augmentation entry is “inactive”.

As to `c1ccc(CN2C3=NCCCN3c3ccccc32)cc1`, the augmentation result was “inactive”.

Regarding `O=C(NCCCn1ccnc1)c1cnn2c1NC(c1ccccc1)CC2C(F)(F)F` (centres undefined), the augmentation result was “inactive”.

Turning to `Cc1nn(-c2ccccc2)c2c1C(c1c(C)[nH]c(C#N)c1C)C(C#N)=C(N)O2` (centres undefined), the augmentation entry was “inactive”.

With `CCOC(=O)c1ccc(N(CC(=O)NC2CCCC2)C(=O)CNC(=O)c2ccco2)cc1`, the augmentation entry was “inactive”.

Take `CN(C)c1cccc(C(=O)OCC(=O)NCc2ccco2)c1`: the augmentation entry is “inactive”.

Take `COc1ccc(S(=O)(=O)Nc2ccc(S(=O)(=O)N3CCCCC3)cc2)cc1OC`: the augmentation entry is “inactive”.

For `COc1ccc(S(=O)(=O)NCc2ccc(C(=O)O)cc2)cc1`, the augmentation entry is “inactive”.

With `CC(C)n1nc(C(=O)Nc2nc3ccc(S(C)(=O)=O)cc3s2)c2ccccc2c1=O`, the augmentation result was “inactive”.

Consider `CCOc1ccccc1N1CC(O)=C(c2nc3ccccc3s2)C1=N`, for which the augmentation entry was “inactive”.

Consider `O=C(CSc1nnc(-c2ccccc2)o1)N1CCc2ccccc2C1`, for which the augmentation entry was “inactive”.

In the case of `O=C(NCCc1c[nH]c2ccccc12)c1cnc2n(c1=O)CCS2`, the augmentation entry was “inactive”.

For the molecule `CCCCN(CCCC)C(=O)CN(C)S(=O)(=O)c1ccc2c(c1)n(C)c(=O)c(=O)n2C`, the augmentation entry was “inactive”.

As for `CCOC(=O)Cc1cc(=O)n2[nH]c(C)c(-c3ccc(OC)cc3)c2n1`, the augmentation entry is “inactive”.
